FEN1 inhibitor – blocks human flap endonuclease 1 | AID 588795 | Potency, µM (top dose mostly 114 µM), for inactives: at the top dose activity change, negative = inhibition, most hits filed as inhibitors | 390,000 tested, 0.35% active | Recombinant FEN1 flap cleavage, fluorescence, 15 min; also: % is scaled to controls: 0 for no effect and ±100 for the full control effect; nearly all actives have a fitted effect of over 65% in size
Target sequence (P39748 whole entry, looked up): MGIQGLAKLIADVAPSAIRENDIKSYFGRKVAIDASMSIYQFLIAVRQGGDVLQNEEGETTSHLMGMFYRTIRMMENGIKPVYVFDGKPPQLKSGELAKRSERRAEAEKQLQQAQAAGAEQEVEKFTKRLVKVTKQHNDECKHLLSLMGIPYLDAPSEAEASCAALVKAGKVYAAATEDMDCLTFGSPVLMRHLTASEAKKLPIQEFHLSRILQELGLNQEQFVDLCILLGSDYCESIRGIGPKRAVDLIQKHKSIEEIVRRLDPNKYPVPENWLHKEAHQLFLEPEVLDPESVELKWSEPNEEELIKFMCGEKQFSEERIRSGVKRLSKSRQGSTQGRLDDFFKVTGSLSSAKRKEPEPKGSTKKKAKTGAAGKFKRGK
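Recombinant FEN1 (10 nM) was preincubated with pin-transferred compounds for 15 min at room temperature, then flap DNA substrate (50 nM final) was added. Plates were read at 0 and 15 min, and normalized concentration–response data were fitted to a four-parameter Hill equation.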
Pol kappa inh – DNA polymerase kappa (human) inhibition | Q9UBT6 | purified Pol kappa, fluorescent DNA synthesis assay, 10 min | Potency, µM (doses to about 107 µM), for inactives: at the top dose activity, negative = inhibition, usual class: inhibitors | 400,000 tested, 0.53% active; also: % is scaled to controls: 0 for no effect and ±100 for the full control effect
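Activity was followed as the change in fluorescence between reads at 0 and 10 min after starting the reaction with 50 nM substrate. Beforehand, 10 nM polymerase had been preincubated with compound for 15 min at room temperature.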
Pol eta inh – DNA polymerase eta (human) inhibition; recombinant Pol eta, fluorescent DNA replication assay; AID 588591; Potency, µM (highest dose often 114 µM), for the others: at the top dose activity change, negative = inhibition, usual class: inhibitors; Q9Y253; 390,000 tested, 1.2% active; also: % is scaled to controls: 0 for no effect and ±100 for the full control effect
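Pol eta at 10 nM preincubated with compounds 15 min at room temperature; reaction started with fluorescent substrate (50 nM final) and read kinetically at 0 and 10 min.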
Pol iota inh – inhibitors of human DNA polymerase iota; Potency, µM (titrated, usually from 115 µM), without a hit: at the top dose activity, negative = inhibition, actives largely listed as inhibitors; Pol iota fluorescent replication assay, 10 min; 390,000 tested, 1% active; Q9UNA4; AID 588590
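Fluorescent replication assay read twice, at 0 min and 10 min after adding 50 nM (final) substrate. Enzyme (10 nM) and compounds were first incubated 15 min at room temperature; enzyme-free buffer wells were negative controls.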
POLB inh – inhibitors of human DNA polymerase beta. P06746. Pol beta primer extension/strand displacement, fluorescence kinetic. Potency, µM (doses to about 114 µM), for inactives: top-dose activity change, negative = inhibition, actives largely listed as inhibitors. 340,000 tested, 1.3% active. AID 485314; also: % is scaled to controls: 0 for no effect and ±100 for the full control effect
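Reaction started by 50 nM substrate onto compound-treated Pol beta (10 nM, 15 min preincubation, room temperature); plates read at 0 min and 10 min. Normalized concentration-effect data fitted by four-parameter Hill equation.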
WRN inhibitor – blocks human WRN helicase; Q14191; Potency, µM (highest dose often 114 µM), for inactives: at the top dose activity change, negative = inhibition, hits mostly inhibitors; AID 651768; WRN helicase unwinding, fluorescent forked duplex, kinetic; 360,000 tested, 0.46% active; also: % is scaled to controls: 0 for no effect and ±100 for the full control effect; nearly all actives have a fitted effect of over 55% in size
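Kinetic red-fluorescence monitoring (525/598 nm) tracks WRN helicase activity after 100 nM fluorophore-quencher forked duplex and 2 mM ATP are added to 20 nM enzyme pretreated 15 min at room temperature with compound.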
The depositor's hits bear a star; ? = inconclusive; . = not tested or not shown; [ ] = dose if it differs, or a comment. Hits are enriched below; roughly 2.4% of the tested compounds scored in any of these assays. Calls follow the shape of the dose curve; as a rule, active = well fitted curve in the direction sought with a large enough effect; inconclusive = small, poorly fitted or top-dose-only effect, or another doubt; inactive = no such curve, though single readings can be large; an effect the other way counts as inactive or inconclusive. Potency is read from the fitted curve at half-maximal effect.

SMILES | FEN1 inhibitor | Pol kappa inh | Pol eta inh | Pol iota inh | POLB inh | WRN inhibitor
CCNc1ncc2nc(-c3ccc(OC)cc3)c(=O)n(Cc3cccs3)c2n1 | . | 7.5%[60.1 µM] | . | . | . | .
O=C1CSC(=S)N1/N=C/c1ccc(Cl)c([N+](=O)[O-])c1 | . | . | . | . | 22.4µM* | .
C[C@@H]1C(=O)O[C@@H]2C[C@]34[C@H]5C[C@@H](C(C)(C)C)[C@@]36[C@@H](OC(=O)[C@@H]6O)O[C@@]4(C(=O)O5)[C@@]12O | . | -5.9%[12 µM] | . | . | . | .
COCCc1nn2c(=O)cc(COC(=O)C(c3ccccc3)c3ccccc3)nc2s1 | -2.7% | -7.9% | -1.6% | -19.6% | -20.2% | .
COC(=O)c1sc(-c2ccccc2)cc1NC(=O)Nc1ccc(Cl)cc1 | -27.3% | 0.2% | -6.7% | -5.6% | 27.9% | .
Cc1ccc2nc(NCc3ccco3)c(C=NCc3ccco3)c(=O)n2c1 | -2.1% | -14.2% | -5.6% | 1.2% | 28.2µM* | -12.9%
Cc1nn(Cc2ccc(Cl)cc2)c(C)c1NC(=O)CCCn1nc([N+](=O)[O-])c(Cl)c1C | -4.9% | -16.9% | 0.2% | 11.2% | 89.1µM* | -1.1%
Cc1ccc(-c2cc(C(=O)N/N=C/c3ccc(Cl)cc3)n[nH]2)o1 | -18.9% | -4.2% | ? | ? | 25.1µM* | -28.2%
O=C(CSC1=Nc2ccccc2N=C(c2ccc(F)cc2)C1)NCc1ccccc1Cl | -2.1% | -9.9%[60.1 µM] | -2.9% | 9.1% | -0.5% | .
COc1cc(OC)c(C=CC(=O)c2ccccc2O)c(OC)c1 | 4.4% | -8.0% | -21.4% | 14.2% | . | -29.1%
Cc1cccc2cc(/C=N/Nc3ccc(C(=O)O)cc3)c(Cl)nc12 | ? | -9.1% | ? | 5.3% | ? | -12.4%
O=C(c1ccco1)[C@@H]1[C@@H]2C(=O)N(c3ccccc3)C(=O)[C@@H]2C2c3ccccc3C=CN21 (stereo not given in full) | -18.0% | -13.5% | ? | 12.6µM* | 35.6% | -14.1%
CCC(C)c1ccccc1OCCn1c(CCNC(=O)C2CCCCC2)nc2ccccc21 (stereo not given) | -27.6% | -16.9% | . | -3.1% | . | .
Cn1c(/N=C/c2cccs2)nc2ccccc21 | -14.3% | -8.9% | -4.2% | 19.5% | 25.0% | -7.2%
Cc1cccc(C)c1Nc1nc2ccccc2o1 | 16.0% | 4.2% | -25.5% | 23.8% | -7.7% | 0.8%
CCc1nc2ccc(C(=O)O)cc2nc1CC | -3.6% | -2.1% | 14.1µM* | -2.5% | -24.0% | -6.6%[57.1 µM]
O=C(CCC1CC(=O)Nc2ccccc21)NCc1ccccc1 (stereo not given) | -18.8% | -20.6% | 89.1µM* | ? | -10.8% | -11.4%
COc1ccc(-c2nn3c(-c4cc(-c5ccccc5)n[nH]4)nnc3s2)cc1 | ? | 2.0% | . | -9.9% | . | .
Cc1ccc(NC(=O)c2cc(S(=O)(=O)N3CCC(C)CC3)cn2C)cc1Cl | 9.0% | 5.5%[60.1 µM] | -14.2% | -13.0% | -1.4% | .
CC1(C)Cc2nc3sc4c(SCC(=O)NCc5ccco5)ncnc4c3cc2CO1 | 8.7% | -9.7% | 22.4µM* | -15.6% | ? | -23.7%
COCCNC(=O)c1ccc(C2SCC(=O)N2Cc2ccco2)cc1 (stereo not given) | 7.3% | 1.1% | -10.3% | -13.0% | 14.8% | 7.9%
O=C(Cn1c(=O)n(Cc2nc(-c3ccccc3)no2)c(=O)c2cc3c(cc21)OCO3)Nc1ccc(Cl)cc1 | 14.6% | -6.1% | -13.2% | -18.6% | 13.1% | .
C/C(=N\NC(=O)c1cc(O)ccc1O)c1cccc(NC(=O)c2ccc(Cl)cc2)c1 | ? | 50.1µM* | 22.4µM* | 20µM* | 44.7µM* | 39.8µM*
Oc1ccc(-c2csc(-c3ccccc3)n2)cc1O | -16.0% | -32.6% | -19.8% | 70.8µM* | 7.94µM* | ?
Cc1cc(C(=O)COC(=O)c2ccc([N+](=O)[O-])o2)c(C)n1CC1CCCO1 (stereo not given) | ? | -31.5% | -29.5% | ? | ? | 6.7%
SMILES | FEN1 inhibitor | Pol kappa inh | Pol eta inh | Pol iota inh | POLB inh | WRN inhibitor
CC1=C(C(=O)O)N2C(=O)C(NC(=O)c3c(F)cccc3F)C2SC1 (stereo not given) | 3.8% | -12.9% | -1.9% | -6.0% | . | 3.5%
Cc1ccccc1CNC(=O)c1cc2cc(S(=O)(=O)N3CCCCC3)ccc2n1C | -15.6% | -8.6%[60.1 µM] | -16.1% | 2.9% | ? | .
CN(C)c1ccc(C=NC2CCc3ccccc32)cc1 (stereo not given) | 12.0% | 11.1% | . | 15.7% | . | .
O=C(NCCCO)Nc1ccc2nc(-c3ccco3)c(-c3ccco3)nc2c1 | . | . | . | . | 1.78µM* | .
CSc1ccc(NC(=O)Nc2ccc(C(=O)NCC(=O)O)cc2)cc1 | -27.2% | -20.4% | ? | 5.4% | 28.2µM* | -21.5%
COc1ccccc1NS(=O)(=O)c1cccc(-n2c(O)c(C=Nc3ccccc3C(=O)O)c3ccccc3c2=O)c1 | 79.4µM* | -41.6% | 20µM* | ? | 56.2µM* | 50.1µM*
CCOC(=O)c1sc(NC(=O)C2CCCO2)c(C(=O)OCC)c1C (stereo not given) | . | . | . | . | 14.1µM* | .
COc1cc(/C=C2/C(=O)NN(c3cccc(Cl)c3)C2=O)cc(OC)c1O | -6.9% | -6.9% | -13.4% | ? | ? | -18.8%
FC(F)(F)c1ccccc1-c1ccc2ncnc(NC3CC3)c2c1 | . | -1.1%[60.1 µM] | . | . | . | .
Cc1cc(-c2ccccc2)nc2cc(C(=O)NCc3ccco3)nn12 | -15.9% | ? | 44.7µM* | ? | ? | -33.3%
O=C(NCc1cccs1)c1cc(-c2ccncc2)nc2ccc(Br)cc12 | . | . | . | . | 39.8µM* | .
Cc1ccc(-c2cn(CCN)c(-c3ccncc3)n2)cc1 | -14.9% | -17.3% | -1.1% | 31.6µM* | . | -2.9%[11.6 µM]
Cc1cc(N2CCCCC2)nc2ccccc12 | 0.0% | -6.2% | -6.2% | 70.8% | 9.9% | -19.0%
Cc1c(Cl)cccc1NC(=O)CCS(=O)(=O)c1ccc(Br)s1 | 19.8% | ? | -7.5% | -16.5% | 50.1µM* | .
O=C(NCc1ccc2c(c1)OCO2)c1ccc(C2SCC(=O)N2Cc2ccco2)cc1 (stereo not given) | 13.0% | -34.0% | 79.4µM* | ? | -27.4% | ?
O=C(c1ccncc1)N1CCC[C@@]2(CCN(Cc3ccncc3)C2)C1 | . | 4.7%[60.1 µM] | . | . | . | .
C/C=C\C=C/C(=O)Nc1cccc(C2=NOC3(C2)C[C@@H](C(N)=O)N(C(=O)/C=C/C=C\C)C3)c1 (stereo not given in full) | 50.1µM* | 20µM* | 7.94µM* | 10µM* | 6.31µM* | 25.1µM*
Cc1ccc(S(=O)(=O)N/N=C\c2ccc([N+](=O)[O-])o2)cc1 | ? | -14.6% | 10.8% | ? | -3.1% | -4.0%
C=CCn1c(C)nnc1SCC(=O)N1c2ccccc2NC(=O)C1(C)C | . | . | -5.7% | . | . | 0.5%

High-throughput results as filed in PubChem.
